Inconclusive results are not listed. Active and inactive are the calls of the source. Unless noted, the call rests on the fitted dose curve; in most records, active means well fitted curve in the direction sought with a large enough effect; inconclusive means small, poorly fitted or top-dose-only effect, or another doubt; inactive means no such curve, though single readings can be large; an effect the other way counts as inactive or inconclusive.
Legend:
[1] = S16 Schwann cell PMP22 intronic element firefly luciferase assay (AID 624032); further: nearly all actives have a fitted effect of over 30% in size; further: potency means the concentration at half of the fitted maximal effect
Outline: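 Rat S16 Schwann cells stably carrying a PMP22 intronic element-driven Fluc reporter were seeded overnight, then exposed to compounds for 24 h at 37 °C. Luminescence was normalized to PTC124 (positive control) and DMSO (0% activity).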

[2] = S16 Schwann cell PMP22 intronic element beta-lactamase assay (AID 624044; calls by dose curve; further: nearly all actives have a fitted effect of over 15% in size)
Outline: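 Rat S16 Schwann cells with beta-Lac driven by a PMP22 intronic element, compound-treated 24 h at 37 °C. LiveBLAzer FRET B/G read: 460 nm normalized to potassium clavulanate vs DMSO; 535 nm FRET as viability; concentration-effect curves classified.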

[3] = system: CP192; experiment: qHTS profiling for inhibitors of Plasmodium falciparum proliferation (AID 504749); further: nearly all actives have a fitted effect of over 60% in size; further: potency means the concentration at half of the fitted maximal effect; settings: P. falciparum in erythrocytes, SYBR Green DNA, 72 h; series mostly up to 28.7 µM
Outline: (§1)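 P. falciparum-infected erythrocytes (0.3% parasitemia, 2.5% hematocrit final) were exposed to compounds for 72 h at 37 C in 5% CO2, then lysed with SYBR Green buffer overnight at room temperature; parasite DNA fluorescence was normalized to artemisinin and DMSO controls.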

[4] = system: CP194; experiment: as above; settings: P. falciparum in erythrocytes, SYBR Green DNA, 72 h; series mostly up to 12.8 µM
Outline: as §1

[5] = system: CP215; experiment: as above; settings: P. falciparum in erythrocytes, SYBR Green DNA, 72 h; series mostly up to 28.7 µM
Outline: as §1

[6] = system: CP260; experiment: as above; settings: P. falciparum in erythrocytes, SYBR Green DNA, 72 h; series mostly up to 12.8 µM
Outline: as §1

[7] = system: CP266; experiment: as above; settings: P. falciparum in erythrocytes, SYBR Green DNA, 72 h; series mostly up to 28.7 µM
Outline: as §1

[8] = system: CP297; experiment: as above; settings: P. falciparum in erythrocytes, SYBR Green DNA, 72 h; series mostly up to 12.8 µM
Outline: as §1

[9] = system: CP315; experiment: as above; settings: P. falciparum in erythrocytes, SYBR Green DNA, 72 h; series mostly up to 12.8 µM
Outline: as §1

[10] = system: DIV14; experiment: as above; settings: P. falciparum in erythrocytes, SYBR Green DNA, 72 h; series mostly up to 12.8 µM
Outline: as §1

[11] = system: DIV17; experiment: as above; settings: P. falciparum in erythrocytes, SYBR Green DNA, 72 h; series mostly up to 12.8 µM
Outline: as §1

[12] = system: GB4; experiment: as above; settings: P. falciparum in erythrocytes, SYBR Green DNA, 72 h; series mostly up to 12.8 µM
Outline: as §1

[13] = system: TAB109; experiment: as above; settings: P. falciparum in erythrocytes, SYBR Green DNA, 72 h; series mostly up to 12.8 µM
Outline: as §1

[14] = system: W2; experiment: as above; settings: P. falciparum in erythrocytes, SYBR Green DNA, 72 h; series mostly up to 12.8 µM
Outline: as §1

[15] = target: Guanine nucleotide-binding protein G(i) subunit alpha-1 (Homo sapiens) (UniProt P63096); experiment: qHTS Assay for Inhibitors of RGS12 GoLoco Motif Activity (Green Fluorophore) (AID 879); further: potency means the concentration at half of the fitted maximal effect
Chain of Guanine nucleotide-binding protein G(i) subunit alpha-1 (Homo sapiens) (P63096 whole entry, looked up): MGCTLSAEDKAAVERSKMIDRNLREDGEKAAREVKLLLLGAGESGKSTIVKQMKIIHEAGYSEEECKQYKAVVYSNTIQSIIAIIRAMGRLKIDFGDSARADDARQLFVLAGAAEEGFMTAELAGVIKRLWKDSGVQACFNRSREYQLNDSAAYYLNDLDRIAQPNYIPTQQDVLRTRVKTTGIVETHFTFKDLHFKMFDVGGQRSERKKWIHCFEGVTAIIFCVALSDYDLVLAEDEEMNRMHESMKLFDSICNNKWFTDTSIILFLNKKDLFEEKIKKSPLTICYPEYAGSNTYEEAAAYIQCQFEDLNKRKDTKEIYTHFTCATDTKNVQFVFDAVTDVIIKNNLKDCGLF
Outline: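 Fluorescence polarization assay: 50 nM Gαi1 with 10 nM FITC-labeled RGS12 GoLoco peptide in 10 mM Tris pH 7.5, 150 mM NaCl, 0.1 mM GDP, 0.05% NP40, 10 min at room temperature with compound.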

[16] = qHTS Assay for Identification of Small Molecule Agonists for Thrombopoietin (TPO) Signaling Pathway (AID 917)
Outline: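 Murine Ba/F3 cells stably expressing human TPO receptor and a Glycoprotein IIb promoter–luciferase reporter were IL-3-starved overnight, then treated with compounds plus TPO (26 pM final, its EC50) for 24 hrs at 37 C; luminescence was read.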

[17] = target: Pyruvate kinase (Leishmania mexicana) (UniProt Q27686); experiment: qHTS Validation Assay for Inhibitors of Leishmania Mexicana Pyruvate Kinase (AID 945)
Chain of Pyruvate kinase (Leishmania mexicana) (Q27686 2-499 E452W): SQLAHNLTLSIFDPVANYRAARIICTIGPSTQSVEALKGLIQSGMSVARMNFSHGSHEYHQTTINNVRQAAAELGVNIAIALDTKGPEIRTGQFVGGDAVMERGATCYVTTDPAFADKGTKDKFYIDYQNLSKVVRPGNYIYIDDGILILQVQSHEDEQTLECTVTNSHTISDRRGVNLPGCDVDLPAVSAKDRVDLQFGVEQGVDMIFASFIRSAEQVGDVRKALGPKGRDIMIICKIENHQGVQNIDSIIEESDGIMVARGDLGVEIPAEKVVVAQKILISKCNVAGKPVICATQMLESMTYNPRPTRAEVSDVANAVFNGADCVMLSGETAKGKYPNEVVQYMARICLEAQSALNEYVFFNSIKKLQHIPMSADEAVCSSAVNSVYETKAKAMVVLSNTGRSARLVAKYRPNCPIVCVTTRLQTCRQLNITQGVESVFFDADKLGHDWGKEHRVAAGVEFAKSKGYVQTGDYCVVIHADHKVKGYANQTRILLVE
Outline: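 qHTS eight-point titrations against 0.2 nM LmPYK (E451W) in imidazole buffer pH 7.2 with 0.5 mM PEP, 0.1 mM ADP; 1 h, room temperature. Readout: PKLight luminescence, normalized to neutral DMSO wells.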

[18] = target: Pyruvate kinase PKM (Homo sapiens) (UniProt P14618); experiment: qHTS Assay for Activators of Human Muscle Pyruvate Kinase (AID 954; active means well fitted curve in the direction sought with a large enough effect, not every such curve was filed as active)
Chain of Pyruvate kinase PKM (Homo sapiens) (P14618 whole entry, looked up): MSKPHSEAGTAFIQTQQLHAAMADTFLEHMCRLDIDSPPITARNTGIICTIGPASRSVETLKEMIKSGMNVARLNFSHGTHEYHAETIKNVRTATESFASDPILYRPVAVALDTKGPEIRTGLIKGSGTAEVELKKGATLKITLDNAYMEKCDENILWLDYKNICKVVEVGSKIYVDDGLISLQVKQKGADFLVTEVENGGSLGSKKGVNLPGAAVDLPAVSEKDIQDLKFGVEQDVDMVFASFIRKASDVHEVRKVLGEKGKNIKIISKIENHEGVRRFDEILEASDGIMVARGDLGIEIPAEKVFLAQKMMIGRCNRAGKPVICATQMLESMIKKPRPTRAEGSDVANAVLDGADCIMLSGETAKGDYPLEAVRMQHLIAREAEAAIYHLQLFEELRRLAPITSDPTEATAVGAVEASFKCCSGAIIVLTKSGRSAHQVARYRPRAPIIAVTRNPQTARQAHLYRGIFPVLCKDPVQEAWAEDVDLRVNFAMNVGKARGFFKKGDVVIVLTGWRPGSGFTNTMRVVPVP
Outline: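 Human PKM2 activity is measured as ATP generation, detected by luciferase-coupled luminescence. The enzyme (0.1 nM) acts on 0.5 mM PEP and 0.1 mM ADP for 1 h at ambient temperature; data are normalized to uninhibited and full-inhibition wells.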

[19] = target: Alpha-galactosidase A (Homo sapiens) (UniProt P06280); experiment: Counterscreen for Glucocerebrosidase Inhibitors: qHTS Assay for Human alpha-Galactosidase at pH 4.5 (AID 992)
Chain of Alpha-galactosidase A (Homo sapiens) (P06280 whole entry, looked up): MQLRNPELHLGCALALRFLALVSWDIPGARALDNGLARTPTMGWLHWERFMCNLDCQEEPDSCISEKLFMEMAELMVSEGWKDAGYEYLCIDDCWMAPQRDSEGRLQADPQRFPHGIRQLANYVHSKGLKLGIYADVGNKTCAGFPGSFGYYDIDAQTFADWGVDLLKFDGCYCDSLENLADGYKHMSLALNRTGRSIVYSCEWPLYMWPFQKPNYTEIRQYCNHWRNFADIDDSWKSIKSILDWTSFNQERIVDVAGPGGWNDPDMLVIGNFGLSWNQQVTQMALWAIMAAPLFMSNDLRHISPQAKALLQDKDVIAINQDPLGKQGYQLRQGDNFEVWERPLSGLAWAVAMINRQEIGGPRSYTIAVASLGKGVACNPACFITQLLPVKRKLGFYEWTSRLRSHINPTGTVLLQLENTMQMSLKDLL
Outline: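 Quantitative HTS: compounds tested from 0.7 nM up to 77 uM against 2 nM enzyme with 80 uM 4-MU alpha-D-galactopyranoside. The 20 min room-temperature reaction is stopped with 1M NaOH/1M glycine, pH 10.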

[20] = target: alpha-glucosidase (Oryza sativa, rice) (UniProt Q653V4); experiment: Counterscreen for Glucocerebrosidase Inhibitors: qHTS Assay for Rice alpha-Glucosidase at pH 5.0 (AID 997)
Outline: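 Rice alpha-glucosidase (4 nM final) with 400 uM 4-methylumbelliferyl-alpha-D-glucopyranoside in citrate buffer pH 5.0, 20 min at room temperature, stopped at pH 10; fluorescence 365/440 nm, compounds 0.7 nM–77 uM, AC50 from Hill fits.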

Measured: Potency

NC(=O)OC[C@H](O)COc1ccc(Cl)cc1
not listed: [15] | [16] | [17] | [18] | [19] | [20]
inactive: all other assays above

CC(=O)N(CC(O)CN(C(C)=O)c1c(I)c(C(=O)NC[C@@H](O)CO)c(I)c(C(=O)NC[C@@H](O)CO)c1I)c1c(I)c(C(=O)NC[C@@H](O)CO)c(I)c(C(=O)NC[C@@H](O)CO)c1I
inactive: [2] | [3] | [4] | [5] | [6] | [7] | [8] | [9] | [11] | [12] | [13]

COCCc1ccc(OC[C@H](O)CNC(C)C)cc1
inactive: all assays above

CN(N=O)C(=O)N[C@H]1[C@@H](O)[C@H](O)[C@H](CO)O[C@@H]1O
not listed: [2] | [15] | [16] | [17] | [18] | [19] | [20]
inactive: all other assays above

OCCN1CCN(CC/C=C2\c3ccccc3Sc3ccc(C(F)(F)F)cc32)CC1
inactive: [15] | [17] | [18] | [19] | [20]

CC[C@H](NC(C)C)[C@H](O)c1ccc(O)c(O)c1
active: [1] 11.4 µM
not listed: [6] | [10] | [11] | [12] | [14] | [16]
inactive: all other assays above

C[C@@H](CN(C)C)CN1c2ccccc2CCc2ccccc21
not listed: [4] | [5] | [10] | [11] | [12] | [14] | [16]
inactive: all other assays above

CN(C)CCO[C@](C)(c1ccccc1)c1ccccn1
inactive: [15] | [16] | [17] | [18] | [19] | [20]

CCN(CC)CCC[C@H](C)Nc1c2ccc(Cl)cc2nc2ccc(OC)cc12
active: [15] 25.1 µM | [3] 478 nM | [4] 1.51 µM | [5] 1.69 µM | [6] 501 nM | [7] 1.51 µM | [8] 536 nM | [9] 3.01 µM | [10] 478 nM | [11] 536 nM | [12] 379 nM | [13] 501 nM | [14] 338 nM
inactive: [17] | [18] | [19] | [20] | [2]

CN1CCc2cccc3c2[C@@H]1Cc1ccc(O)c(O)c1-3
inactive: [15] | [17] | [19] | [20]

CCC[C@H]1C(=O)N2C(N(C)C)=Nc3ccc(C)cc3N2C1=O
not listed: [15] | [16] | [17] | [18] | [19] | [20]
inactive: all other assays above

CCN[C@@H]1C[C@H](C)S(=O)(=O)c2sc(S(N)(=O)=O)cc21
not listed: [15] | [16] | [17] | [18] | [19] | [20]
inactive: all other assays above

NS(=O)(=O)c1cc([C@@]2(O)NC(=O)c3ccccc32)ccc1Cl
not listed: [7] | [15] | [16] | [17] | [18] | [19] | [20]
inactive: all other assays above

CC(=O)Nc1c(I)c(C(=O)N[C@H]2[C@@H](O)[C@H](O)[C@H](CO)O[C@@H]2O)c(I)c(N(C)C(C)=O)c1I
not listed: [15] | [16] | [17] | [18] | [19] | [20]
inactive: all other assays above

CN1[C@@H](CC(=O)c2ccccc2)CCC[C@@H]1C[C@@H](O)c1ccccc1
inactive: [15] | [16] | [17] | [18] | [19] | [20]

CN(C)[C@H]1C(=O)C(C(=O)NCN2CCCC2)=C(O)[C@]2(O)C(=O)C3=C(O)c4c(O)cccc4[C@@](C)(O)[C@H]3C[C@@H]12
not listed: [1] | [15] | [16] | [17] | [18] | [19] | [20]
inactive: all other assays above

C[C@@H](C(=O)O)c1cccc(C(=O)c2ccccc2)c1
inactive: [15] | [17] | [18] | [19] | [20] | [1]

COc1ccc(C[C@@H]2c3cc(OC)c(OC)cc3CC[N@+]2(C)CCC(=O)OCCCCCOC(=O)CC[N@@+]2(C)CCc3cc(OC)c(OC)cc3[C@H]2Cc2ccc(OC)c(OC)c2)cc1OC
not listed: [1] | [3] | [15] | [16] | [17] | [18] | [19] | [20]
inactive: all other assays above

C[C@@H](C(=O)O)c1ccc(C(=O)c2cccs2)cc1
not listed: [7] | [15] | [16] | [17] | [18] | [19] | [20]
inactive: all other assays above
